# GRP78 ERSR act: qHTS for Inducers of the Endoplasmic Reticulum Stress Response (ERSR) in Human Glioma: qHTS. U87-MG GRP78 promoter luciferase reporter, 16 h. Potency, µM, for the others: top-dose activation, hits mostly activators. 420,000 tested, 0.02% active. AID 602332, 2012; note: series mostly up to about 76 µM; % of control where 0% means no effect; nearly all actives have a fitted effect of over 35% in size
#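 Stably transfected U87-MG glioma cells carrying a GRP78-based luciferase sensor; 16 h compound incubation. Luminescence end-point read 10 min after Bright-Glo addition at room temperature.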
# Mito fusion act: qHTS Assay for Small Molecule Inhibitors of Mitochondrial Division or Activators of Mitochondrial Fusion | Potency, µM (titrated, usually from 46.1 µM), without a hit: at the top dose growth rescue (activation), usual class: activators | AID 485298, 2010 | S. cerevisiae fusion-defective mutant growth rescue, CellTiterGlo 48 h | 320,000 tested, 0.23% active; note: % of control where 0% means no effect; nearly all actives have a fitted effect of over 45% in size
#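 Read-out: ATP-based luminescence (CellTiterGlo, 10 min ambient) reporting growth of fusion-defective ts yeast after 48 hours at 37C on glycerol/ethanol YPEG medium in the presence of compound.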
# Abeta rescue: qHTS for compounds that reverse cellular toxicity of Amyloid beta (A-beta) peptide in yeast: Primary Screen | yeast expressing A-beta42, growth rescue, OD600, 48 h; response scale: 0% DMSO, 100% iron-clioquinol control | 410,000 tested, 0.063% active | AID 1347071, 2019 | Potency, µM (series often up to 46.1 µM), usual class: activators; note: nearly all actives have a fitted effect of over 55% in size
#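 Yeast A-beta toxicity model in growth medium with pinned compounds, 48 h at 30 C; growth read as absorbance at 600 nm. Normalized to FeCl3/clioquinol equimolar mix (positive) and DMSO (negative).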
# TDP43 rescue: qHTS of TDP-43 Inhibitors | TDP-43 expressing yeast growth rescue, BacTiter-Glo, 24 h | Potency, µM (highest dose often 46.1 µM), inactives show top-dose growth rescue (activation), actives largely listed as activators | 410,000 tested, 1.8% active; note: % of control where 0% means no effect; nearly all actives have a fitted effect of over 50% in size
#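 Yeast cells expressing TDP-43 under galactose induction are exposed to compounds for 24 hr at 30 deg C. BacTiter-Glo luminescence measures growth, so protective compounds score as activators.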
# aSyn rescue: qHTS of alpha-syn Inhibitors | Yeast expressing alpha-synuclein, growth rescue, BacTiter-Glo, 24 h | Potency, µM (series often up to 46.1 µM), for the others: at the top dose growth rescue (activation), most hits filed as activators | 370,000 tested, 0.14% active; note: % of control where 0% means no effect; nearly all actives have a fitted effect of over 65% in size
#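 Readout is rescue of growth in alpha-synuclein-expressing yeast, so inhibitors of toxicity appear as activators. Growth after 24 hr at 30 deg C in galactose medium is quantified by luminescence.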
# AT treatment: qHTS Assay for Identifying a Potential Treatment of Ataxia-Telangiectasia; F2112 A-T fibroblasts, KAP-1 phosphorylation AlphaLISA; neocarzinostatin DNA damage 30 min before lysis; Potency, µM (top dose mostly 57.5 µM), for the others: top-dose activation, most hits filed as activators; 320,000 tested, 0.19% active; AID 485349, 2010; note: % of control where 0% means no effect; nearly all actives have a fitted effect of over 45% in size
#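 ATM-like activity read as KAP-1 phosphorylation via AlphaLISA donor/acceptor antibody pairs after lysis and 6 hr at 25C. Cells were ATM-null patient fibroblasts (F2112, hTERT), dosed 60 min, then exposed to the DSB inducer NCS for 30 min.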
# The depositor's hits bear a star; i = inactive; ? = inconclusive; . = not tested or not shown; [ ] = dose if it differs, or a comment. This is a sample that favours compounds with a hit; in the whole collection about 2.1% have one here. Calls come from the whole dose curve; as a rule, active = well fitted curve in the direction sought with a large enough effect; inconclusive = small, poorly fitted or top-dose-only effect, or another doubt; inactive = no such curve, though single readings can be large; an effect the other way counts as inactive or inconclusive. Potency is the fitted concentration of half-maximal effect.
SMILES,GRP78 ERSR act,Mito fusion act,Abeta rescue,TDP43 rescue,aSyn rescue,AT treatment
Cc1cccc(NC(=S)NC(=O)CCc2ccccc2)c1C,1%,0%,?,-1%,-14%,.
COc1ccc(C/C(N)=N/OC(=O)c2ccc(Cl)cc2)cc1,-2%,-9%,i,?,-16%,4%
CC1(Cc2ccccc2F)C(=O)Nc2c(Cl)ccc(Cl)c21 (configuration not stated),-3%,.,i,2%,11µM*,.
Nc1ccc2c(c1)C(=NO)c1cc([N+](=O)[O-])ccc1-2,-4%,.,i,11µM*,6.3µM*,.
COc1cccc(N2CCN(S(=O)(=O)c3ccc(-c4ccno4)cc3OC)CC2)c1,-2%,.,i,13µM*,.,.
Fc1ccc2nc(Nc3ccccc3)sc2c1,11%,17%,?,16µM*,-11%,3%
COc1cccc(S(=O)(=O)Nc2ccc(C(O)(C(F)(F)F)C(F)(F)F)cc2)c1,-5%,.,i,25%,-3%,.
COCCOC(=O)c1c(C)oc2ccc(OC(=O)c3ccco3)cc12,-1%,?,i,?,-19%,3%
COc1ccc(Cn2c(CNS(=O)(=O)c3ccc(Cl)s3)nc3cccnc32)cc1,-2%,.,i,14%,.,.
CCc1ccc(Nc2ncnc3sc4c(c23)CCCC4)cc1,-3%,.,i,20µM*,0%,.
CCCCCn1c(=O)c(C(=O)OCC)c(O)c2ccccc21,5%,14%,i,-7%,13%,3%
Cn1c(/C(C#N)=C/c2ccccc2Br)nc2ccccc21,.,.,i,11µM*,.,.
CCCCCCOc1ccc(NC(=O)CC2C(=O)N(CC)C(=S)N2Cc2ccco2)cc1 (configuration not stated),3%,-17%,i,?,14µM*,2%
O=C(/C=C/c1ccc(Cl)cc1)N1CCN(c2c(Cl)cccc2[N+](=O)[O-])CC1,-1%,?,i,11µM*,20%,4%
O=C(COC(=O)c1ccc2ncsc2c1)Nc1cc(Cl)ccc1F,-2%,?,i,14µM*,-3%,2%
CC(=O)NC(c1ccc(Cl)cc1Cl)c1ccc2cccnc2c1O (configuration not stated),-8%,5%,?,32µM*,?,-3%
COc1ccc(-c2nc3cnc(N4CCN(C)CC4)nc3n(-c3ccc(OC)cc3)c2=O)cc1,-4%,.,.,.,.,.
O=S(=O)(c1ccc(Cl)cc1)c1nc(-c2cccs2)oc1SCc1ccc(F)cc1,-3%,.,i,4%,.,.
CC(=O)N1CC(c2ccccc2)C(c2ccc(Cl)cc2)=N1 (configuration not stated),-1%,-3%,i,11µM*,11%,4%
CN1CCCC(CNC(=O)c2cnn(-c3nccc(-c4cccs4)n3)c2C2CC2)C1 (configuration not stated),-3%,.,.,.,.,.
CCc1ccc(OCC(=O)NCc2ccco2)c(Br)c1,5%,2%,i,13µM*,-3%,1%
CCOC(=O)c1cnc(-n2nc(C)cc2C)nc1Nc1ccccc1OC,.,-4%,.,.,.,2%
CC(C)C1C(=O)N(Cc2cn(CCC3OCCO3)nn2)CCS(=O)(=O)N1Cc1ccc(-c2ccc(F)cc2Cl)cc1 (configuration not stated),-3%,.,i,22µM*,?,.
COc1ccc(NC(=O)N2c3ccccc3CC2C)cc1OC (configuration not stated),3%,-2%,i,13µM*,.,-1%
COc1ccccc1C/C(N)=N/OC(=O)c1ccco1,3%,11%,i,10µM*,-33%,-2%[11.5 µM]
SMILES,GRP78 ERSR act,Mito fusion act,Abeta rescue,TDP43 rescue,aSyn rescue,AT treatment
O=C1C([N+](=O)[O-])=C(O)c2cccc3cccc1c23,.,-20%,.,.,.,28µM*
CC(=O)c1ccc(NC(=O)N2CCN(c3cccc(Cl)c3)CC2)cc1,-2%,15%,i,13µM*,3%,6%
O=C1CC(c2ccccc2)=NO1,-2%,.,i,10µM*,16µM*,.
Cc1ccc(S(=O)(=O)NCC(=O)OCc2ccccc2)cc1,-4%,8%,i,.,9%,-11%
C#C[C@@]1(OC(C)=O)CC[C@H]2[C@@H]3CCC4=CC(=O)CC[C@@H]4[C@H]3CC[C@@]21C,-2%,.,.,.,.,.
O=C(Nc1ccc(-n2cnnn2)cc1)C1CCCCC1,-2%,2%,i,9%,-3%,.
O=S(=O)(Nc1nc(SCc2ccc(Cl)cc2)n[nH]1)c1ccc(F)cc1,-6%,29%,?,20µM*,0%,-15%
CC(C)(C)C(=O)CSc1n[nH]c(-c2ccccc2)n1,0%,.,.,.,-2%,.
O=C(NCc1ccccc1Cl)C1CCN(S(=O)(=O)Cc2ccccc2)CC1,-4%,.,i,10%,.,.
CN(C)S(=O)(=O)Oc1cccc(C(=O)Nc2ccc(Cl)cc2)c1,-4%,2%,i,22µM*,-19%,3%
O=C(/C=C/c1ccc2c(c1)OCCCO2)c1ccccc1O,?,2%,i,13µM*,-37%,18%
O=C(Nc1ccc2c(c1)OCCO2)c1cnn(-c2ccccc2)n1,-1%,5%,i,18µM*,0%[1.84 µM],4%
CCC1C(=O)NCCN1Cc1ccc2c(c1)CN(Cc1cccn1-c1ccc(Cl)cn1)CCO2 (configuration not stated),-3%,.,.,.,.,.
CN(Cc1ccccc1)C(=O)c1oc(=O)c2ccccc2c1-c1ccccc1,-3%,?,i,14µM*,5%,0%
Cn1c(-c2ccccc2)c(CCO)c2ccccc21,10%,23%,i,?,22%,.
CCCNC(=O)C1(C)CCCN(C(=O)c2cc3ccccc3s2)C1 (configuration not stated),-2%,.,i,?,0%,.
Cc1ccc(/C(=N\O)c2oc3c(C)c4oc(=O)cc(C)c4cc3c2C)cc1,-6%,7.1µM*,i,0%,17%,-4%
O=S(=O)(NCc1cccs1)c1ccc(Br)cc1,-2%,5%,i,13%,1%,8%
Brc1ccc(Oc2nsnc2N2CCOCC2)cc1,-2%,1%,i,11µM*,-6%,.
O=C(CSCc1ccc(F)cc1)N1CCN(c2ccc(Cl)cc2)CC1,-3%,.,i,18µM*,.,.
